High-throughput results: PubChem, several laboratories
An excerpt weighted towards active compounds, which were near 5.9% of everything screened.
FXN GAA850 act: activators of GAA850 frataxin (FXN) promoter; activation, % at 6 µM; 360,000 compounds, 0.56% hits; HEK293 lucGAA850 FXN promoter luciferase reporter, 24 h; percent of 10 µM SAHA response;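 active means activation above the average of all compounds screened plus 3 SD, cutoff fixed separately per campaign, cut at about 7.5% in these data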;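 further: 0% = DMSO wells and 100% = 10 µM SAHA wells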
HSP90 refold inh: HSP90 refolding inhibition in rabbit reticulocyte lysate | luciferase refolding luminescence, 3 h | inhibition, % at 5.6 µM | 290,000 compounds, 0.91% hits | AID 1789;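 active means inhibition above the screen-wide mean plus 3 SD, computed separately per campaign, cut at about 16% in these data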;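 further: 0% = DMSO wells and 100% = 60 µM geldanamycin wells; inhibitors lower the luminescence because luciferase stays unfolded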
NR0B1 inh: inhibitors of human orphan nuclear receptor DAX1 (NR0B1) | P51843 | HEK293 Gal4-DAX1 luciferase reporter, luminescence | inhibition, % at 6.75 µM | 340,000 compounds, 0.99% hits | AID 504766;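 active means inhibition above the mean over all tested compounds plus 3 SD, cut at about 4.2% in these data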;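 further: 0% = DAX1-transfected cells with DMSO and 100% = empty-vector control cells with DMSO; inhibition shows as a rise in luminescence from relieved DAX1 repression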
Target sequence (P51843 207-470 limits assumed): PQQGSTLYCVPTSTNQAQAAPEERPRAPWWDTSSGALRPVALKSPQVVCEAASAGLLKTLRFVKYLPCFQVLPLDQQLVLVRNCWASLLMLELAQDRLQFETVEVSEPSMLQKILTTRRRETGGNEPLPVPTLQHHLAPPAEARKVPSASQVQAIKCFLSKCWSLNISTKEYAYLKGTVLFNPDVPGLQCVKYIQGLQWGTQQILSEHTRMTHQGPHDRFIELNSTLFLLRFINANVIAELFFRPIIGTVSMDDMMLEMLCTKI
HSF-1 act: increases HSF-1 driven luciferase reporter signal; activation, % at 9 µM; AID 504408; 300,000 compounds, 1.7% hits; NIH3T3-HGL HSF-1 luciferase reporter, MG132, 8 h; 100% = twice DMSO control signal;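 active means mean replicate activation of at least 50% with a set share of replicates each reaching 50%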;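 further: 0% = median of the neutral control wells and 100% = twice that signal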
AHR act: human AHR activation | P35869 | AHR-responsive luciferase reporter cells, luminescence | activation, % at 5 µM | 320,000 compounds, 2.5% hits; in the data active means activation above about 47%;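 further: 0% = vehicle wells and 100% = reference agonist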
HSF1 inhib: HSF1 inhibition; 300,000 compounds, 0.77% hits; NIH3T3-HGL HSE-luciferase, MG132-induced, luminescence 8 h; stronger effect = lower value; activity change, negative = inhibition, % at 7.5 µM (by protocol);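 active means more than half of replicate wells show activity change below -50%, luminescence cut by over half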;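 further: luciferase reports HSF-1 transcriptional activity via heat shock element; 0% = median of DMSO wells and -100% = zero luminescence signal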
Active calls of the source: *; . = not tested or not shown.

SMILES | FXN GAA850 act | HSP90 refold inh | NR0B1 inh | HSF-1 act | AHR act | HSF1 inhib
COc1ccc(NC(=O)c2ccco2)c(OC)c1 | 4 | -2 | 2 | 37 | -1 | 3
CCc1n[n+](CC(=O)c2ccccc2)c(N)s1 | -4 | 52* | -6 | . | . | .
CN(C(=O)COC(=O)c1c2c(nc3ccccc13)CCCC2)c1c(N)n(Cc2ccccc2)c(=O)[nH]c1=O | 3 | . | 0 | 7 | 5 | 9
CC1(C)CCC(=O)N2CC[C@H]3C[C@H](OC(=O)Nc4ccccc4)C[C@@H]1[C@H]32 | 3 | -1 | 1 | 7 | 8 | -2
COC(=O)c1nn(-c2cccc(C(F)(F)F)c2)c(=O)cc1Sc1ccccn1 | 0 | -4 | -2 | -65 | 2 | -52*
O=C(N/N=C\c1cc2c(cc1Cl)OCO2)c1cccs1 | 2 | -4 | 0 | 12 | 78* | 21
COc1cc(/C=N/OCC(=O)NC2CCCCC2C)ccc1OCc1ccc(Cl)cc1 (stereo unspecified) | 1 | -1 | 3 | 2 | 7 | -11
O=C(COC(=O)c1ccc(F)cc1Cl)NC(=O)NC1CCCC1 | 1 | . | 0 | . | -1 | .
O=C1NC(=O)/C(=C\c2cn(CC(=O)N3CCOCC3)c3ccccc23)S1 | 1 | 3 | -1 | -5 | 0 | 0
N#Cc1ccc(CN2CCN(C(=O)c3cccc(S(=O)(=O)N4CCCCCC4)c3)CC2)cc1 | -1 | . | -1 | . | -1 | .
CC1(c2nnc(-c3ccccc3)o2)CC(c2ccc([N+](=O)[O-])cc2)=NO1 (stereo unspecified) | 0 | . | -1 | -4 | 7 | 4
COc1ccc(C2CC(=O)c3c(O)cc(O)cc3O2)cc1O (stereo unspecified) | 1 | . | 4.8* | . | . | .
COc1cc(OC)c(C(=O)O/N=C(\N)c2ccccn2)cc1OC | 1 | -5 | 1 | 9 | 3 | 3
COc1ccccc1C(=O)Nc1cc(Cl)ccc1-n1cncn1 | 4 | 0 | 0 | 5 | 49* | -5
Cc1ccc(OCC(=O)NNC(=O)c2ccc(F)c(S(=O)(=O)N3CCOCC3)c2)cc1C | 0 | . | 0 | . | . | .
Cc1ccc(CNC(=S)NCc2ccncc2)cc1 | 0 | 4 | -1 | . | 7 | .
COc1ccc(NC(=S)NC(=O)/C=C/c2ccco2)cc1 | 2 | -1 | 4.8* | 24 | 18 | 16
COC(=O)c1c(NC(=O)c2cccnc2)sc(C)c1C | 3 | 2 | 0 | -7 | 71* | 0
CC(=O)N1CCN2C(=O)C1CCCC(=O)c1cc(C3CCCCC3)ccc12 (stereo unspecified) | 3 | -3 | 4.3* | -1 | 0 | -2
CCCCN(C)CCN1C(=O)C2C(C(=O)Nc3ccc(OC)cc3)C3C=CC2(O3)C1C(=O)NC1CCCCC1 (stereo unspecified) | -1 | 5 | 0 | 5 | 5 | -1
CC[C@@]1(C(=O)OC)N[C@H](CN(C)S(=O)(=O)c2ccc(OC)cc2)[C@@H]2C(=O)N(C)C(=O)[C@@H]21 | 2 | . | 1 | . | 1 | .
C/C(=N\NC(=O)C1CC1c1ccccc1)c1ccc(C)s1 (stereo unspecified) | 1 | -3 | 0 | -9 | 75* | -3
CCOC(=O)c1cnc(SC2CC(=O)N(c3ccccc3)C2=O)nc1N (stereo unspecified) | 1 | 1 | 0 | 3 | 0 | -1
CC(=O)Nc1ccc(S(=O)(=O)NCc2ccc(C(=O)NCc3ccc4c(c3)OCO4)cc2)cc1 | 2 | 3 | 0 | -72 | 5 | -62*
COc1ccc(/C=C2\SC(=O)N(CCNC(=O)Cn3[nH]c(=O)c4ccccc4c3=O)C2=O)cc1 | -2 | . | -1 | . | 4 | .
SMILES | FXN GAA850 act | HSP90 refold inh | NR0B1 inh | HSF-1 act | AHR act | HSF1 inhib
C=CCN(C(=O)CCc1ccccc1OC)c1nc(-c2ccc(S(C)(=O)=O)cc2)cs1 | 0 | 11 | -1 | 58* | 24 | 15
N#C/C(=N\Nc1ccc(F)cc1)C(=N)N1CCCCC1 | 4 | 7 | 5.3* | 44 | 4 | 39
Cc1ccc(C(=O)Nc2cc(Cl)ccc2Oc2ccccc2)cc1[N+](=O)[O-] | 1 | 2 | -1 | 9 | 67* | 1
O=C(CN(Cc1ccco1)C(=O)c1cc(=O)[nH]c2ccccc12)Nc1ccccc1C(F)(F)F | -2 | 3 | 6.3* | 1 | 1 | 5
CC(NC(=O)COC(=O)c1ccccc1Nc1ccccc1)c1ccccc1 (stereo unspecified) | -1 | -1 | 2 | -6 | -2 | -1
Fc1cccc(C2NN=C(c3ccccc3)S2)c1 (stereo unspecified) | 7 | 8 | 3 | 61* | 17 | 25
O=C(O)C1=C[C@@H](O)[C@@H](O)[C@H](O)C1 | 0 | . | 0 | . | . | .
CN(C)CCN1C(=O)c2cccc3cc([N+](=O)[O-])cc(c23)C1=O | -4 | . | 6.9* | . | . | .
O=C(Nc1nccs1)C1Cc2ccccc2CN1S(=O)(=O)c1ccc(F)cc1 (stereo unspecified) | 3 | -2 | 1 | 15 | 64* | 3
Cc1cc(OCC(=O)N2CCC(C(=O)O)CC2)c2c(C)cc(=O)oc2c1 | 1 | 0 | 0 | -2 | 0 | -7
O=C(c1cc2c(s1)-c1ccccc1OC2)N1CCN(c2ccccc2)CC1 | 1 | 2 | 2 | -70 | 2 | -64*
COc1ccc(N2Cc3ccccc3C2=O)cc1 | 1 | 15 | -1 | 54* | 2 | 25
COc1ccc2c3n([n+]([O-])c2c1)CCN=C3c1ccc(Cl)cc1 | 4 | . | 1 | . | 26 | .
O=C(COc1ccccc1[N+](=O)[O-])Nc1ccc(Br)cc1 | 4 | 0 | 6.8* | . | 53* | .
COc1ccc(NC(=O)c2cc(C3CCCCN3C(=O)OCCF)on2)c(C)c1 (stereo unspecified) | -2 | . | . | . | . | .
c1ccc2c(N3CCCCC3)nc(N3CCCCC3)nc2c1 | 0 | -2 | 0 | 12 | 9 | -5
COc1ccccc1NC(=O)C1=C(C)NC(=O)NC1c1ccccc1[N+](=O)[O-] (stereo unspecified) | 2 | 1 | 0 | 8 | 71* | 8
COc1ccc(C2=Cc3ccc(OC(C)=O)cc3OC2)cc1 | 3 | . | 5.5* | . | . | .
COc1ccc(Nc2nc(C)cc(C)c2C#N)c(OC)c1 | -1 | -3 | 1 | 37 | 34 | 9
